Here are results for 110 compounds from ChEMBL document CHEMBL4513216, “Probing the Open Global Health Chemical Diversity Library for Multistage-Active Starting Points for Next-Generation Antimalarials” (ACS Infect Dis, 2020).

The whole screen tested about 69,000 compounds, of which about 8,600 (12%) showed an effect of 50% or more. This is one part of a sample in which strong results are shown more often than they occur.

This assay deals with Plasmodium berghei. Description: Screen against P. berghei liver stage (PbLuc), transformed with Luciferase, at 10uM. It is filed as functional, HepG2. The following applies: tested at 10 uM.
On to `O=S(=O)(CCNCCn1cccn1)c1ccccc1`, for which the INHIBITION came to 19.8%. For the compound `O=C(NCc1ccc(Cl)cc1Cl)NCC1(O)CCSC1` (stereo not given), the INHIBITION amounted to 31.2%. Then `CC(C)c1nc2n(n1)CC(NCC(=O)NCCC1=CCCCC1)CC2` (stereo not given), with 51.1%; and `CN(Cc1cccnc1)CC1CC12CCN(c1nncs1)CC2` (stereo not given), with 16.9%. With `COc1ccc(C2CC(=O)NCc3nc(N(C)C)sc32)c(O)c1` (stereo not given), the INHIBITION was 36.6%.

`Cc1cc(C)n(CCCN(C)Cc2cn[nH]c2-c2ccc(F)cc2)n1`: the INHIBITION was 14%.

`Cc1cc(=O)n2nc(CNc3cc(Cl)ccc3C)nc2[nH]1`: the INHIBITION is 39.2%. Then `CSCC(C)(O)CNc1cccc(F)c1C(C)=O` (stereo not given), with 21.8%; and `Cc1nc(C(=O)N2CCN(S(C)(=O)=O)[C@@H]3CS(=O)(=O)C[C@@H]32)cs1`, with 39.8%; and `COCCN1CCC(NCc2ccc(F)cc2F)C1` (stereo not given), with 25.4%. Then `CCN1CCCC1CNCc1cc2cc3c(cc2[nH]c1=O)OCCO3` (stereo not given), with 58.2%; and `CC(=O)Nc1nc(CN2CCCCC2Cn2cncn2)cs1` (stereo not given), with 0.411%. Consider `Cc1cc(C[C@@H]2CCC[C@H]2NCc2ccccc2C(F)(F)F)on1`, for which the INHIBITION stood at 70.5%.

`Cc1ncsc1C(=O)NCCCN1CCCCCC1=O`: the INHIBITION is -21.2%. Then `Cc1ccccc1C(=O)NCc1ccc(N2CCNC(=O)C2)cc1`, with 15.1%; and `Cc1nc(NC(=O)N[C@H](CO)c2ccccc2)sc1C`, with 7.3%; and `O=c1ccc(-n2ccnc2)nn1CCNS(=O)(=O)c1ccc(Br)cc1`, with 59.3%. In the case of `CN(C)Cc1cn(-c2ccccc2C(=O)NCC2CCCCN2C)cn1` (stereo not given), the INHIBITION was determined as 29.95%. Then `Fc1cccc(Cc2cncc(C3CCCN3C3CCOCC3)n2)c1` (stereo not given), with 41.1%; and `CC(C)Cn1ncc(C(=O)NS(=O)(=O)c2ccccc2)c1C1CC1`, with 79.7%; and `CN(CCc1ccccc1)C(=O)c1cccnc1OCC(F)(F)F`, with 45.1%. Consider `COC(=O)c1ccc(C2SCC(=O)Nc3ccsc32)cc1` (stereo not given), for which the INHIBITION was 78.1%. Then `CNC(=O)C1(c2cnccn2)CCCN1C(=O)c1ccccc1F` (stereo not given), with 13.5%; and `CC(C)OCCCNC(=O)CC1(Cn2cnnn2)CCCCC1`, with -22.2%. Then `c1ccc(CCCN2CCN(CCn3cncn3)CC2)cc1`, with 15.1%; and `CN(Cc1ccsc1)C(=O)Nc1ccc(N2CCCC2)nc1`, with 15.3%; and `COCC1CN(CC2CC2)Cc2nccn2C1` (stereo not given), with 35.7%. For `CCOC(=O)Cn1cnc2nc3n(c2c1=O)CCC3` the value was 81.2%; for `CC(C)CCN1CCN(C(=O)c2c[nH]nn2)CC1`, -0.275%. With `Cn1cccc1C(=O)N[C@@H]1CN(CC2CC2)[C@@H]2COC[C@@H]21`, the INHIBITION worked out at 0.547%. Then `Cn1cccc1C(=O)N1CCC2(CCCN2S(C)(=O)=O)CC1`, with 28.2%; and `COc1cc(CCC(=O)N2CCC(c3cc4ncccc4[nH]3)CC2)on1`, with -26.4%; and `CCS(=O)(=O)NCC(=O)Nc1cc(CC(C)(C)C)n[nH]1`, with -10.7%. In the case of `Cc1cc(C(=O)N2CCC(O)(Cn3c(C)cc4ccncc43)CC2)on1`, the INHIBITION is 9.05%. As for `CCS(=O)(=O)N1CCc2cc(C(=O)NC)c(NCC(C)C)nc2CC1`, the INHIBITION was determined as -9.02%.

With `COc1ccccc1C(=O)N1CCNCC1C(N)=O` (stereo not given), the INHIBITION is 9.2%. Then `CCc1nc(C2CCCN2Cc2nnc(C3CC3)o2)no1` (stereo not given), with -5%. Then `Cc1ccc(NC2CCN(C(=O)Cn3nc(C)cc3C)CC2)nn1`, with 3.81%.

For the compound `CC(C)S(=O)(=O)C(C)C(=O)NCc1ccccc1COc1ccccc1` (stereo not given), the INHIBITION is reported as -4.12%. For `C/C=C(\C)CN1C[C@@H](NC(=O)c2ccc(O)c(Cl)c2)C[C@H]1C(=O)NCC` the value was 22.4%.

Turning to `CCC1c2ccsc2CCN1Cc1cc2c(cc1OC)OCCO2` (stereo not given), the INHIBITION amounted to 69.4%. For the compound `Fc1cnc(N2CCC3(CC2)CC(OCc2cccnc2)CO3)nc1` (stereo not given), the INHIBITION is recorded as 30.5%. Then `Cc1ccccc1Oc1ncccc1CNC1CCC1`, with 28%; and `COc1cc(N2C[C@H](C(=O)NC3CC3)[C@@H]3CCO[C@@H]3C2)ncn1`, with 12.7%; and `CN(C)c1ncc(CNC(=O)Nc2ccccc2C(F)(F)F)n1C`, with 36.9%.

As to `CC(C)c1noc(CCC(=O)Nc2cc(C(F)(F)F)c[nH]c2=O)n1`, the INHIBITION worked out at 41.5%.

For the compound `NC(=O)c1cccc(OCC(=O)N2CCCC(n3cccn3)C2)c1` (stereo not given), the INHIBITION worked out at 57.5%. Regarding `CC(C)c1sc(Br)nc1C(=O)NCc1ccco1`, the INHIBITION is recorded as -7.81%. For `CN(C)c1nc2c(c(N3CCC4(CCCNC4=O)C3)n1)CCCC2` (stereo not given) the value was 42.2%; for `N#CC1CCCN(c2ncnc3c2CCN(Cc2ccccc2)CC3)C1` (stereo not given), 67.8%.

Turning to `O=C(c1ccc(O)cc1)N1C[C@@H]2OCCN(c3ncccn3)[C@@H]2C1`, the INHIBITION is -15.2%. As for `CC(O)CN1CCN(C(=O)CN(C)c2ccc(C#N)cn2)CC1` (stereo not given), the INHIBITION is reported as 18.4%. Take `CSc1ncc(C(=O)N(C)C(C)Cc2ccccn2)cn1` (stereo not given): the INHIBITION is reported as -1.16%.

As for `CCOCCNc1nc(C2CCCC2)nc2c1cnn2C`, the INHIBITION was determined as 2.3%. Then `CC(C)N1CC2(CCCN(c3ccnc4ccccc34)C2)CCC1=O` (stereo not given), with 65.1%. Then `O=C(CCOCC(F)(F)F)N1CCCC(n2ccnc2)C1` (stereo not given), with -63.3%; and `O=S(=O)(C1CC1)N1CC[C@@H](OCC2CC2)[C@@H]1Cc1ccncc1`, with 47.5%. Then `O=C(CC1CC1)N1Cc2nccn2CC(Cn2ncccc2=O)C1` (stereo not given), with -13.2%; and `COc1ccc(CN(Cc2c[nH]cn2)CC2CCCO2)c(OC)c1` (stereo not given), with 25.6%; and `O=C(c1ccco1)N1C[C@@H]2OCCN(CCN3CCCC3)[C@@H]2C1`, with 23.3%.

Turning to `CCc1ccc2c(C3CN(S(C)(=O)=O)C3)ncn2c1`, the INHIBITION is on record as 40.8%. Then `Cn1ccc(C(=O)NC2CCC23CCN(Cc2ccc(F)cc2)CC3)c1` (stereo not given), with -9.02%. For `CSc1ccccc1NC(=O)c1ccc(N2CCOCC2)nn1` the value was -117%; for `Cc1ccc(-c2ccnc(NC(c3ncccc3C)C3CC3)n2)c(C)n1` (stereo not given), 51.2%; for `CCNC(=O)N1CCC(=Cc2ccccc2)CC1`, 63.3%. With `CCc1ccc(C(=O)N2CCC(N(C)C(=O)OC(C)(C)C)C2)o1` (stereo not given), the INHIBITION turned out to be 71.2%. On to `Cc1cc(C(=O)Nc2nc3c(s2)CN(S(=O)(=O)C2CC2)CC3)c(C)o1`, for which the INHIBITION came to -59.6%. As for `Cc1ccc(S(=O)(=O)NC(=O)C2(c3ccccc3)CCC2)c(C)c1`, the INHIBITION was found to be 21.1%.

For `CN(C)c1cc(CC(NC(=O)C2CC2)c2ccccc2)nc(C2CC2)n1` (stereo not given), the INHIBITION worked out at 37.1%. Regarding `CN1CCCC(CNS(=O)(=O)N2CCc3ccccc3C2)C1` (stereo not given), the INHIBITION came out at 57.8%. Take `Cn1cc(NC(=O)N2CCN(Cc3cscn3)CC2)ccc1=O`: the INHIBITION turned out to be 48.3%. For `CC(O)CN1CCN(C(=O)c2ccc(Br)o2)CC1` (stereo not given) the value was 16.2%; for `O=C(C1CNCCN1C(=O)CCOc1ccccc1)N1CCCC1` (stereo not given), -27.5%.

`CS(=O)(=O)N1CC2(CCN(C3CCCCC3)CC2)Cc2ccccc21`: the INHIBITION is given as 32.5%. Then `COc1ccc(NC(=O)CCn2nc(-c3cccs3)oc2=O)cc1OC`, with -22.9%. Take `COC(=O)NCC(=O)NCc1nn(-c2ccccc2)c2c1CCC2`: the INHIBITION came out at 24.75%.

Regarding `CC(=O)N1CCc2c(nc(N(C)C)nc2NCc2cccs2)C1`, the INHIBITION came to 61.9%. Regarding `Cc1ccc(C(=O)NC2CCCN(CC(N)=O)C2)c(=O)[nH]1` (stereo not given), the INHIBITION is on record as 9.63%. Then `Cc1nc(C)c(CC(=O)Nc2nnc(C)s2)c(=O)[nH]1`, with 20.1%; and `CC(C(=O)Nc1ncccn1)N1CCC(n2ccnc2)CC1` (stereo not given), with 54.4%. For `O=S(=O)(NCc1ccc(S(=O)(=O)N2CCCC2)s1)c1ccc(Cl)c(Cl)c1` the value was 40.6%; for `CC(C)c1ccc(CNC(c2ccc(F)cn2)C(C)C)cc1` (stereo not given), 48.9%; for `CC(C)c1nc(C2CCCN2CCCc2nc3ccccc3o2)no1` (stereo not given), 26.3%. Then `COc1cc2c(cc1CNC(Cc1cccs1)c1nccs1)OCO2` (stereo not given), with 20.07%; and `Cn1cccc1C(=O)NCc1cn2c(n1)CN(c1ncccn1)CC2`, with -0.453%; and `CCNS(=O)(=O)c1ccc(C)c(C(=O)N(C)Cc2ccco2)c1`, with 26.8%. In the case of `Cc1cc(C)n(CC2CCCN2CC(=O)N(C)CCC#N)n1` (stereo not given), the INHIBITION is reported as 36.1%. Then `CNc1cc(C)nc(C2COCCN2CCOc2ccc(F)cc2)n1` (stereo not given), with -12.625%; and `Cc1nc(C(F)(F)F)nc(N2CCC(O)(C(=O)O)CC2)c1C`, with 24.4%. `CCOCCCn1c(NC(=O)c2cnc(C)cn2)nc2ccccc21`: the INHIBITION turned out to be -96.9%. Consider `Cc1nnsc1C(=O)N1CC[C@H](c2ccccc2)[C@@H]2[C@H]1CCCCN2C`, for which the INHIBITION was found to be 70.1%. For `CCOc1ccc(C2CCCN2C(=O)NCCn2ccnc2)cc1` (stereo not given) the value was 8.85%.

`CC(C)(C)c1ccc(C2(C(=O)NCCS(N)(=O)=O)CC2)cc1`: the INHIBITION was determined as 68.5%. In the case of `COCC(=O)N1CCC2(CCC2NC(=O)c2ccn(C)c2)CC1` (stereo not given), the INHIBITION is given as 41.6%. Take `CC(C)CN1CCc2[nH]nc(C(=O)N3CCCC3)c2C1`: the INHIBITION is reported as 45.7%. As to `CN1CCC(Oc2ccc(-n3ccnc3-c3nccn3C)cc2)CC1`, the INHIBITION amounted to 13%. For `CSc1ncc(CNCC2(N3CCCCC3)Cc3ccccc3C2)cn1` the value was 72.4%. For `CSc1cccc(NC(C)C(=O)Nc2nccs2)c1` (stereo not given) the value was 44.4%; for `NCC1CCC(C(NC(=O)c2ccccc2)c2ccccn2)CC1` (stereo not given), 48.8%; for `NC(=O)c1cncc(Oc2cccc(CN3CCCC3)c2Cl)n1`, 24.4%.

In the case of `COc1ccc(CC(=O)NC2CCc3nc(C)cn3C2)cc1` (stereo not given), the INHIBITION is 46.6%. For `CC1c2cc(F)ccc2CCN1C(=O)c1[nH]c(=O)[nH]c(=O)c1N` (stereo not given) the value was 33.4%; for `O=C(c1cnccn1)N1CCCC2(CCN(Cc3cccnc3)C2)C1` (stereo not given), -19.5%. Turning to `Cc1cc(-c2c(C)c(-c3cnn(C)c3)nc(N)c2C#N)oc1C`, the INHIBITION is 31.6%.

On to `Cc1c[nH]nc1C1CCCCN1C(=O)CNS(C)(=O)=O` (stereo not given), for which the INHIBITION came to 48.6%. For `Cn1cc(S(=O)(=O)NCCc2ccsc2)cn1` the value was 70.9%. As to `Cc1ccsc1C(=O)N1CCCn2nnc(Cn3cccn3)c2C1`, the INHIBITION is listed as 60.3%. In the case of `CCNc1cc2c(nn1)CCN(C(=O)c1cc3nc(C)ccc3o1)C2`, the INHIBITION is 35.3%. As to `COCCc1noc(C2CCCN(c3nc(N)nc4c3CCCC4)C2)n1` (stereo not given), the INHIBITION was found to be 65.2%. For `Cc1cc(N(C)Cc2cc(C)on2)n2nc(C)c(C)c2n1` the value was -45.4%.
